Growth data for five molecules are collected here from PubChem BioAssay (NCI).

Among the test systems are RPMI-8226 leukemia; OVCAR-8 ovarian; OVCAR-5 ovarian; OVCAR-4 ovarian; SK-OV-3 ovarian; OVCAR-3 ovarian; HS 578T breast; NCI/ADR-RES ovarian; T-47D breast; BT-549 breast; MDA-MB-435 melanoma; MCF7 breast; HCT-116 colon; HCC-2998 colon; KM12 colon; IGROV1 ovarian; SW-620 colon.
Test in all cases: NCI-60 one-dose screen, 48 h (100 = growth as untreated, 0 = no growth, -100 = all killed)
Settings in all cases: 10 µM

This is part of a sample that, as a whole, favours compounds with a hit. Of some 83,000 tested, about 20% had one in any assay.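 Activity criterion: percent growth below 10, measured after cells in 96-well plates were exposed to a single compound concentration for 48 hours.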 Values without a mark were called inactive. The source made the active and inactive calls.

`CCN(CC)CCNc1ccc(CO)c2oc3cc(Cl)ccc3c(=O)c12`: the growth is 85.7% in the assay on RPMI-8226 leukemia; 59.4% in the assay on OVCAR-8 ovarian; 104% in the assay with OVCAR-5 ovarian; 78.7% with OVCAR-4 ovarian; 92.9% in the assay on SK-OV-3 ovarian; 91.8% in the assay on OVCAR-3 ovarian. Further, the growth with HS 578T breast was 99%; in the assay with NCI/ADR-RES ovarian, 74.2%; in the assay on T-47D breast, 117%; in the assay on BT-549 breast it was 94.9%; in the assay with MDA-MB-435 melanoma it was 78.4%; in the assay on MCF7 breast it was 64.5%. Also, the growth is 58.6% in the assay with HCT-116 colon, 88.3% in the assay on HCC-2998 colon and 98.6% with KM12 colon.
For the molecule `CCN(CC)CCSCCCNc1c2ccc(Cl)cc2nc2ccc(OC)cc12`, the growth in the assay with RPMI-8226 leukemia is -22.9% (active); in the assay on OVCAR-8 ovarian it was -29.3% (active); in the assay with OVCAR-5 ovarian, -16.7% (active); in the assay on OVCAR-4 ovarian, -34.1% (active); in the assay on SK-OV-3 ovarian, -1.76% (active); with IGROV1 ovarian, -18.7% (active). In addition, the growth with HS 578T breast was 6.72% (active); with NCI/ADR-RES ovarian, 1.58% (active); in the assay on T-47D breast, -32.8% (active); in the assay with BT-549 breast it was 5.29% (active); with MDA-MB-435 melanoma it was -94.7% (active); in the assay with SW-620 colon it was -23.7% (active). Moreover, the growth was -33% (active) in the assay on MCF7 breast, -55.9% (active) with HCT-116 colon, -73.2% (active) with HCC-2998 colon and -10.9% (active) with KM12 colon.
Regarding `COC(=O)c1ccc(=O)oc1`, the growth is 93.7% with RPMI-8226 leukemia; 104% in the assay on OVCAR-8 ovarian; 89.1% in the assay on OVCAR-5 ovarian; 102% in the assay with OVCAR-4 ovarian; 107% in the assay with SK-OV-3 ovarian; 112% in the assay on IGROV1 ovarian. Besides, the growth was 116% in the assay on OVCAR-3 ovarian; 97.1% in the assay on NCI/ADR-RES ovarian; 96.3% with T-47D breast; 104% in the assay on BT-549 breast; 106% in the assay on MDA-MB-435 melanoma; 100% with MCF7 breast. For the same molecule, the growth in the assay on HCT-116 colon is 97.7%; with KM12 colon, 104%.
With `O=C(CC(C(=O)c1ccccc1)N1CCOCC1)c1ccccc1` (configuration not stated), the growth was 40.5% in the assay with RPMI-8226 leukemia; 97.3% in the assay on OVCAR-8 ovarian; 95.5% with OVCAR-5 ovarian; 106% in the assay with OVCAR-4 ovarian; 98.3% in the assay on SK-OV-3 ovarian; 106% with IGROV1 ovarian. In addition, the growth in the assay on HS 578T breast is 99%; in the assay with NCI/ADR-RES ovarian it was 98%; in the assay on T-47D breast, 72.1%; in the assay with BT-549 breast it was 99.6%; in the assay with MDA-MB-435 melanoma, 107%; with SW-620 colon it was 60.8%. Besides, the growth is 43.4% in the assay with MCF7 breast, 77.3% in the assay on HCT-116 colon, 104% in the assay with HCC-2998 colon and 105% with KM12 colon.
As for `CCCCCCCCN(CCCCCCCC)CCCCCCCCCN1CCCc2cc(OC)ccc21`, the growth was 65.9% with RPMI-8226 leukemia; 101% in the assay with OVCAR-8 ovarian; 90.9% in the assay on OVCAR-5 ovarian; 78.2% with OVCAR-4 ovarian; 93.6% in the assay with SK-OV-3 ovarian; 101% with IGROV1 ovarian. For the same molecule, the growth in the assay on HS 578T breast is 91.3%; in the assay on NCI/ADR-RES ovarian it was 88.5%; with T-47D breast, 74.3%; in the assay on BT-549 breast, 94.9%; with MDA-MB-435 melanoma, 104%; with SW-620 colon it was 99%. The growth with MCF7 breast is 96%; with HCT-116 colon it was 75.7%; in the assay on HCC-2998 colon, 93.2%; with KM12 colon it was 104%.
